Experimental data from PubChem BioAssay (NCI).
The panel holds about 79,000 compounds, 15% with a hit somewhere; the sample as a whole holds those more often. A number with no mark means an inactive call. Activity calls are given as the source filed them. Rule as the data show it: active = growth inhibition above about 70%; inactive = the rest.

Test: NCI Yeast Anticancer Drug Screen. Data for the cln2 rad14 strain (AID 165);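 also: 0% = growth equal to vehicle treated cultures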
Conditions: S. cerevisiae cln2 rad14 strain, at 50.0 µM, hits give high values
Protocol: Growth inhibition of yeast strains with defined genetic alterations is measured as a screen for potential anti-cancer activity. Selected strains with alterations in DNA damage repair or cell cycle control were exposed to compounds and growth inhibition was measured relative to vehicle treated controls. The strain used in this assay is cln2 rad14

| SMILES | growth inhibition |
| --- | --- |
| CN(C)NC1=C([N+](=O)[O-])C=NN(c2ccccc2)C1 | 19.4% |
| CC(O)CN1CCOCC1 (stereo not given) | 15.2% |
| O=S(=O)(/C=C/S(=O)(=O)c1ccccc1)c1ccccc1 | 97.9% (active) |
| COc1cc([C@@H]2OC[C@@H]3C(c4cc(OC)c5c(c4)OCO5)OC[C@@H]32)cc(OC)c1OC (stereo not given in full) | 31.1% |
| c1ccc2c(c1)SCCc1nncn1-2 | -24.4% |
| CCOC(=O)CC(=O)Nc1cccc2sc3ncccc3c(=O)c12 | 15.4% |
| C=COS(=O)O | -6.7% |
| Cc1ccc(S(=O)(=O)N/N=c2/sc3ccccc3n2C)cc1 | -7.85% |
| CC12CC(=O)Nc3ccccc3N1C(c1ccccc1)=NO2 (stereo not given) | 3% |
| CC(C)c1ccc(O)c(C(C)(C)C)c1 | -13.9% |
| O=[N+]([O-])c1ccc(OC(=S)Oc2ccc([N+](=O)[O-])cc2)cc1 | -4.4% |
| CC(O)CN1c2ccccc2Sc2ccccc21 (stereo not given) | -18.2% |
| COc1ccc2c(ccc3[nH]c4c(C)cnc(NCCCN(C)C)c4c32)c1 | -3.55% |
| CC1(C)CSC(C)(C)C(=O)N1 | -6.85% |
| Nc1nc(N)c(-c2ccc(Cl)c(Cl)c2)c(COc2cccc3ccccc23)n1 | 96.5% (active) |
| O=C(O)CCCCCC1=CCCCC1 | 19.2% |
| CC(=O)C(C)(O)C(OP(=O)(O)O)c1ccccc1 (stereo not given) | -37.4% |
| C[n+]1cccc2cccc(N)c21 | -5.65% |
| COC(=O)c1ccc(NC(C)=O)c([N+](=O)[O-])c1 | -21.9% |
| Cn1nnc(/C(N)=N/N=C/c2ccccc2)n1 | -22.2% |

| SMILES | growth inhibition |
| --- | --- |
| CCOC(=O)[C@H]1Nc2ccc(Cl)cc2[C@H]2OCC[C@@H]12 | 23.8% |
| CCc1ccccc1N1C(=O)C(=O)C(c2nc3ccccc3s2)C(=O)C1=O | 15.5% |
| CCCCC(CCc1ccccc1)C(=O)NCC (stereo not given) | -11% |
| CCO/N=C(/CNC(=O)Oc1ccccc1)c1ccccc1 | 28% |
| O=C(Nc1ccc(Cl)cc1)Nc1nnc(-c2ccccc2Br)o1 | -15.4% |
| COc1ccc(Cl)cc1NC(=O)CC(C)=O | 6.45% |
| CC(=O)NC(C=O)OCC=O (stereo not given) | 0.55% |
| COC1=C(OC)CCC(/C(C#N)=C/c2ccc(OC)c(OC)c2)=C1 | -11.8% |
| N#C/C(=C\NC(N)=S)C(=O)c1ccc2ccccc2c1 | 27.5% |
| COc1ccc(OCOCOc2ccc(OC)cc2)cc1 | -285% |
| CN1NC(=O)CC1c1ccccc1 (stereo not given) | 11.1% |
| Cc1cccc(/C=C/c2cccc[n+]2[O-])[n+]1[O-] | -31.8% |
| COc1cc(C(=O)NNC(=O)C2CCC(=O)N2Cc2ccccc2)cc(OC)c1OC (stereo not given) | -4.45% |
| Nc1[nH]c(=O)ncc1-c1cccc(Cl)c1 | -7.8% |
| C/C=C1/CN2CCc3c([nH]c4ccccc34)C2CC1C(Cc1c[n+]2c(c3[nH]c4ccccc4c13)CC1C(C(=O)OC)=COC(C)C1C2)C(=O)OC (stereo not given) | 17.1% |
| CCOC(=O)c1ccc(Nc2nc3cc(C(F)(F)F)ccc3nc2C(=O)OCC)cc1 | -19.4% |
| CC(C)(C)N=c1n(C(C)(C)C)oc(=O)n1C(C)(C)C | -2.95% |
| CC1CCC(=N\O)/C(=N/O)C1 (stereo not given) | -12.1% |
| Cc1cc2c(cc1C)NC1C(=O)C(c3ccccc3Cl)OC1=N2 (stereo not given) | 4.55% |
| Ic1cc2c(cc1CNCc1ccccc1)OCO2 | -56.4% |
